High-throughput results deposited in PubChem BioAssay by National Center for Advancing Translational Sciences (NCATS).
JMJD2A Tudor = inhibitors of human JMJD2A Tudor domain | AlphaScreen JMJD2A-Tudor / H3K4me3 peptide binding | Potency, µM (doses to about 114 µM), usual class: inhibitors | hit rate 4.4% among 390,000 | AID 504339; also: nearly all actives have a fitted effect of over 50% in size
G9a inh = inhibitors of human histone lysine methyltransferase G9a. Potency, µM (series often up to 102 µM), usual class: inhibitors. G9a H3K9 monomethylation, AlphaScreen, 2 h. hit rate 8.8% among 350,000. Q96KQ7; also: nearly all actives have a fitted effect of over 75% in size
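Quantitative HTS format: methyltransferase activity on a biotin-tagged H3K9 peptide is measured by AlphaScreen, using a rabbit anti-monomethyl-H3K9 antibody with streptavidin donor and anti-IgG acceptor beads. Final levels are 20 nM enzyme, 500 nM peptide, 20 uM SAM; 2 h RT.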
BAZ2B block = BAZ2B (human) inhibition. Q9UIF8. AlphaScreen BAZ2B-H3K14Ac peptide displacement. Potency, µM (titrated, usually from 114 µM), hits mostly inhibitors. hit rate 4.4% among 360,000; also: nearly all actives have a fitted effect of over 60% in size
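Compounds, titrated to a top concentration of 110 uM, were incubated 30 min at room temperature with preformed BAZ2B/acetyl-K14 H3 peptide complex (50 nM each). Proximity signal was measured by AlphaScreen after 20 min with beads.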
L3MBTL1 inh = blocks human L3MBTL1; Potency, µM (titrated, usually from 57.1 µM), most hits filed as inhibitors; AlphaScreen L3MBTL1–H3K9me1 peptide binding; Q9Y468; hit rate 0.66% among 230,000; also: nearly all actives have a fitted effect of over 60% in size
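L3MBTL1 (50 nM) pre-complexed 30 min with biotinylated H3(1-15)K9me1 peptide (75 nM), then compounds added for 30 min at room temperature; AlphaScreen streptavidin donor/nickel chelate acceptor beads (10 ug/mL final) read after 30 min dark incubation.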
HP1b binding inh = inhibitors of HP1-beta chromodomain binding to methylated histone tails; hit rate 0.56% among 390,000; P83916; Potency, µM (top dose mostly 114 µM), hits mostly inhibitors; AlphaScreen HP1-beta / biotin-H3K9me3 peptide binding; AID 540317; also: nearly all actives have a fitted effect of over 70% in size
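Compound inhibition of the preformed complex between 50 nM HP1-beta and 50 nM biotinylated H3K9me3 peptide was read by AlphaScreen. Buffer was PBS pH 7.4 with 0.01% Tween-20. Incubations ran 30 min at room temperature, with 10 ug/mL donor/acceptor beads.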
PI5P4K alpha inh = blocks human PI5P4K alpha kinase activity; PI5P4Kalpha enzyme, ADP-Glo luminescence, 60 min; active compounds read low; max response, %; P48426; hit rate 1.2% among 330,000; active = max response of -50% or lower; inconclusive = between -30% and -50%; inactive = -30% or higher; also: value at the top dose of about 77 µM
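Single end-point luminescence (ADP-Glo) quantified ADP from PI5P4Kalpha turnover; ATP 5 microM final, 1 h at RT, 0.1% CHAPS and 0.28 mM EGTA in HEPES pH 7.4.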
A number is an active result; n = inactive; u = inconclusive; x = not tested or not shown; [ ] = another dose, or the depositor's remark. A selection: hits, their analogues and other compounds. The true share with any hit is near 11%. Unless noted, calls follow the shape of the dose curve; as a rule, active = well fitted inhibition curve with a large enough effect; inconclusive = small, poorly fitted or top-dose-only effect; inactive = no such curve, though single readings can be large or run the other way.

SMILES	JMJD2A Tudor	G9a inh	BAZ2B block	L3MBTL1 inh	HP1b binding inh	PI5P4K alpha inh
Nc1ccc(C(=O)n2c3ccccc3c3ccccc32)cc1	n	8.9µM	n	n	n	n
CC(C)(C)OC(=O)N/N=C/c1ccc(N2CCOCC2)s1	n	16µM	n	n	n	n
CCOC(=O)c1cc(C)nc(SC)c1C#N	n	50.1µM	n	n	n	n
C=CCN1C(=O)C(CC(=O)O)SC1=Nc1cccc([N+](=O)[O-])c1 (stereo unspecified)	n	n	n	n	n	n
Cc1nc2ccccc2c(=O)n1/N=C/c1cc(Br)ccc1O	u	n	n	x	n	n
N#C/C(=C(/O)CSc1ccccn1)c1nc2ccccc2s1	n	44.7µM	n	x	n	n
Cc1ccc(C)c(Cn2c(=O)n(CCCCC(=O)NCc3ccc4c(c3)OCO4)c(=O)c3ccccc32)c1	n	n	n	x	n	x
O=C(NCc1ccco1)c1cccc2c1C(=O)c1ccc(N3CCC(Cc4ccccc4)CC3)cc1S2(=O)=O	n	x	x	n	n	n
CCOc1ccc(OCC)c(NC(=O)c2ccc(-c3ccccc3)s2)c1	n	n	n	x	n	x
COc1ccc(-c2c(C3C4C=CCC(C)C4C(=O)N3Cc3ccccc3)ccc3ccccc23)cc1 (stereo unspecified)	n	x	x	x	n	x
CCc1nnc(NS(=O)(=O)c2ccc(NS(=O)(=O)c3ccccc3[N+](=O)[O-])cc2)s1	n	u	n	x	n	n
Cc1nnc(N2CCC(C(=O)NCCc3ccccc3Cl)CC2)c2nn(-c3ccccc3)c(C)c12	n	n	n	x	n	x
c1coc(-c2ccc3ncnc(NCc4cccs4)c3c2)c1	x	u	u	n	x	x
CCN(CC)S(=O)(=O)c1cccc2cc(C(=O)O)c(O)cc12	n	u	n	n	n	-67
COc1ccc(O)c(/C=N/NS(=O)(=O)c2ccc(C)cc2)c1	n	n	n	n	n	n
COc1cc(/C=N/N2CCN(Cc3ccccc3)CC2)cc(OC)c1OC(C)=O	u	50.1µM	u	x	n	n
CC(NC(=O)CN(C)CC(=O)Nc1ccccc1Br)c1ccccc1 (stereo unspecified)	28µM	n[12.7 µM]	32µM	n	n	n
CN(C)CCCN(C(=O)c1nc2ccccc2s1)c1nc2ccc(F)cc2s1	n	x	x	x	n	n
CCCn1c(=O)c2sccc2n2c(CCCC(=O)Nc3ccc(Oc4ccc(Cl)cc4)cc3)nnc12	n	n	n	x	n	x
CC1(C)c2ccccc2N2CC(=O)NC21/C=C/c1ccco1 (stereo unspecified)	n	31.6µM	u	n	n	n
Cc1c(C#N)c(O)n(CCO)c(=O)c1N=Nc1ccc(S(N)(=O)=O)cc1	n	n	79.4µM	x	n	n
NC(=O)[C@@H]1CCCNc2c(F)cc([N+](=O)[O-])cc2C(=O)N[C@@H](CCC(=O)O)C(=O)N[C@@H](CO)C(=O)N1	n	79.4µM	n	n	n	n
Cn1c2ccccc2c2cnn(CC(=O)NCCCN3CCCCC3)c(=O)c21	n	n	n	x	n	x
Cc1ccc(OCc2nc3ccccc3n2CCOc2ccc(Cl)cc2)cc1	n	n	n	x	n	x
COc1ccc(-n2c(SCC(=O)Nc3ccc(C(N)=O)cc3)nc3ccccc3c2=O)cc1OC	n	50µM	n	x	n	n
SMILES	JMJD2A Tudor	G9a inh	BAZ2B block	L3MBTL1 inh	HP1b binding inh	PI5P4K alpha inh
Cc1ccc2c(c1)-c1c(cnc3cc(-c4ccc(Cl)cc4)nn13)CO2	n	n	n	x	n	x
CN(C)c1ccc(C=Nc2ccccc2C(N)=O)cc1	n	18µM	x	n	n	n
COC(=O)c1ccccc1S(=O)(=O)Nc1ccc2cn[nH]c2c1	n	44.7µM	n	n	n	n
COc1ccc(/C=C2\Sc3ccc(C(=O)N4CCOCC4)cc3N(C)C2=O)cc1	56µM	n	n	x	n	n
CCOC(=O)c1noc2ncnc(N3CCN(c4cccc(Cl)c4)CC3)c12	n	n	n	x	n	x
CC(C)c1ccc(NC(=S)Nc2ccc3cn[nH]c3c2)cc1	n	79.4µM	u	n	n	n
CCOC(=O)c1cccc(NC(=O)C(CC(C)C)N2Cc3ccccc3C2=O)c1 (stereo unspecified)	n	n	n	x	n	x
Cc1ccc(NC(=O)CNc2cc(S(=O)(=O)N3CCOCC3)ccc2NCC2CCCO2)cc1F (stereo unspecified)	u	44.7µM	u	x	n	n
CC1CCCCN1C(=O)Nc1cccc(Cl)c1 (stereo unspecified)	n	n	n	n	n	n
CCOc1ccc(/C=C2\NC(=S)NC2=O)cc1	n[11.4 µM]	45µM	n	n	n	n
O=C(Nc1ccc(Cl)cc1)c1cnn2c1NC(c1ccccc1)=CC2c1ccccc1 (stereo unspecified)	u	10µM	n	x	n	x
Cc1ccnc(NC(=O)Cc2ccc([N+](=O)[O-])cc2)c1	n	x	50.1µM	n	n	n
Cc1ccc(NC(=S)Nc2ccccn2)cc1C	n	x	n	n	n	n
C=CCNC(=S)NNC(=O)c1ccc(OCCC)cc1	n	n	n	n	n	n
Clc1ccc2nc(CN3CCCCCC3)cn2c1	89.1µM	n[0.0925 µM]	u	n	n	n
COC(=O)C1=C(C)N(Cc2ccccc2)C(=NCCc2cccnc2)N[C@H]1c1ccc(Br)cc1	28µM	n[12.7 µM]	56µM	n	n	n
COC(=O)c1cc(N2C(=O)C3C(C2=O)C2(C)C=CC3(C)O2)ccc1Cl (stereo unspecified)	x	u	u	n	x	x
O=C(N/N=C/c1ccccc1Cl)c1nc2ccc([N+](=O)[O-])cc2c(=O)[nH]1	25µM	u	n	n	n	u
O=C(NC(=S)Nc1cc(-c2nc3ccccc3[nH]2)ccc1Cl)c1ccc2c(c1)OCO2	n	44.7µM	n	n	n	n
O=C(O)c1ccccc1NN=C1CCCCC1	u	8.91µM	n	n	n	n
COc1cc(NS(=O)(=O)c2c(C(=O)N3CCCCC3)c(C)n(C)c2C)cc(OC)c1OC	n	n	n	x	n	x
CSc1nnc(C)c(/C=C/NOCc2cccc(F)c2)n1	n	22µM	u	n	n	n
CCN(CC)c1cc2c(cc1F)c(=O)c(S(=O)(=O)c1cc(C)ccc1C)cn2Cc1ccccc1	n	n	n	x	n	x
CCN(CC)S(=O)(=O)c1ccc(N2CCOCC2)c(NC(=O)COc2ccccc2)c1	n	n	n	n	n	n
